Where “and” joins values, the source holds several entries; their conditions need not be identical. Identical values can stand only once. A structure can be active in one record and inactive in another. Calls of active or inactive are those of the source. How the source made its calls: active means hit-call score of the fitted dose curve at least 0.9, where 1 is the maximum; inactive means score below 0.9.
Test: BSK_3C_TissueFactor: BioMAP Diversity Plus: 3C Assay for Tissue Factor Biomarker Activity (AID 2282997)
Details: BioMAP 3C HUVEC, tissue factor biomarker readout; actives raise or lower the signal
Procedure: BSK_3C is a cell-based, multiplexed-readout assay that uses umbilical vein endothelium, a human vascular primary cell, with measurements taken at 24 hours after chemical dosing in a 96-well plate.BSK_3C_TissueFactor is an assay component measured in the BSK_3C assay. It measures Tissue Factor antibody related to regulation of gene expression using ELISA technology.Data from the assay component BSK_3C_TissueFactor was analyzed into 1 assay endpoint. This assay endpoint, BSK_3C_TissueFactor, was analyzed with bidirectional fitting relative to DMSO as the negative control and baseline of activity. Using a type of binding reporter, gain or loss-of-signal activity can be used to understand changes in the signaling as they relate to the gene F3. Furthermore, this assay endpoint can be referred to as a primary readout, because this assay has produced multiple assay endpoints where this one serves a signaling function. To generalize the intended target to other relatable targets, this assay endpoint is annotated to the cytokine intended target family, where the subfamily is coagulation factor.
The levels of cell surface (or secreted, indicated by the prefix "s") biomarker endpoints were measured by ELISA. Overt cytotoxicity to cells in confluent adherent cultures (all systems other than the BT system) was assessed by measuring total protein levels using sulforhodamine B (SRB) staining in parallel cultures at the time of biomarker measurements, indicated as SRB endpoints. For proliferation assays for adherent cell types, individual cell types are cultured at sub-confluence and relative cell numbers quantified by SRB staining at time points optimized for each system (48 h: 3C and CASM3C systems; 72 h: BT and HDF3CGF systems; 96 h: SAg system). SRB was performed by staining cells with 0.1% SRB after fixation with 10% TCA and reading wells at 560 nm.Viability and proliferation of PBMC (T cells) was quantified by Alamar Blue reduction for the SAg and BT systems. For PBMC viability (referred to as PBMC Cytotoxicity within the assay endpoint names), cells were plated (75,000/well in a 96-well plate) and then chemical samples added for 1 h before addition of activators, SEB and TSST-1 (20 ng/mL final concentration each). Cells were incubated for 90 h. Then, Alamar Blue (20 uL/well) (Invitrogen, Cat DAL1100) was added for 6 h, and the plates were read with a fluorescence microplate reader at 546/580 nm (excitation/emission). For PBMC proliferation, cells were plated and activated as above but incubated for only 16 h prior to addition of Alamar Blue. Plates were read after 6 h.

Row | SMILES | outcome | AC50
1 | Oc1ccccc1-c1ccccc1 | inactive | 
2 | CC(C)Oc1cc(-n2nc(C(C)(C)C)oc2=O)c(Cl)cc1Cl | inactive | 
3 | CC1=C(C(=O)Nc2ccccc2)SCCO1 | inactive | 
4 | Fc1ccc(Oc2ccnc3cc(Cl)cc(Cl)c23)cc1 |  | 34.7 µM (active)
5 | O=C(O)c1nc(Cl)ccc1Cl | inactive | 
6 | C=CCC1=C(C)[C@@H](OC(=O)[C@@H]2[C@@H](C=C(C)C)C2(C)C)CC1=O |  | 18.8 µM (active)
7 | CO/C=C(/C(=O)OC)c1ccccc1Oc1cc(Oc2ccccc2C#N)ncn1 | inactive | 21.1 µM (active) and 24.6 µM (active)
8 | CCCC1COC(Cn2cncn2)(c2ccc(Cl)cc2Cl)O1 (stereo not given) | inactive | 
9 | O=C(Nc1ccccc1)Nc1ccnc(Cl)c1 | inactive | 
10 | CCOC(=O)C(Cl)Cc1cc(-n2nc(C)n(C(F)F)c2=O)c(F)cc1Cl (stereo not given) | inactive | 
11 | CON(C)C(=O)Nc1ccc(Cl)c(Cl)c1 | inactive | 
12 | C=CC1(C)OC(=O)N(c2cc(Cl)cc(Cl)c2)C1=O (stereo not given) | inactive | 
13 | COC(=O)C(C)Oc1ccc(Oc2ccc(Cl)cc2Cl)cc1 (stereo not given) | inactive | 
14 | CNC(=O)ON=CC(C)(C)SC | inactive | 
15 | CNC(=S)S | inactive | 
16 | COC(=O)N(OC)c1ccccc1COc1ccn(-c2ccc(Cl)cc2)n1 | inactive | 
17 | CCNc1nc(Cl)nc(NCC)n1 | inactive | 
18 | COc1nc(C)nc(NC(=O)NS(=O)(=O)c2ccccc2Cl)n1 | inactive | 
19 | Cc1c(F)c(F)c(COC(=O)C2C(/C=C(\Cl)C(F)(F)F)C2(C)C)c(F)c1F (stereo not given) | inactive | 
20 | CCON=C(CC)C1=C(O)CC(c2c(C)cc(C)cc2C)CC1=O (stereo not given) | inactive | 

Row | SMILES | outcome | AC50
21 | COc1nc(NC(C)C)nc(NC(C)C)n1 | inactive | 
22 | COC(=O)C=C(C)OP(=O)(OC)OC | inactive | 
23 | N#CC(CCc1ccc(Cl)cc1)(Cn1cncn1)c1ccccc1 (stereo not given) | inactive | 
24 | N#Cc1nn(-c2c(Cl)cc(C(F)(F)F)cc2Cl)c(N)c1S(=O)C(F)(F)F (stereo not given) | inactive | 
25 | COc1nc(C)nc(NC(=O)NS(=O)(=O)c2ccccc2CCC(F)(F)F)n1 | inactive | 
26 | CC(Oc1ccc(Cl)cc1Cl)C(=O)O (stereo not given) | inactive | 
27 | OC(c1ccc(Cl)cc1)(c1cncnc1)c1ccccc1Cl (stereo not given) | inactive | 
28 | CCNc1nc(Cl)nc(NC(C)C)n1 | inactive | 
29 | Cc1ccc(-c2c(Cl)nc(C#N)n2S(=O)(=O)N(C)C)cc1 |  | 27.3 µM (active)
30 | CC1COC(Cn2cncn2)(c2ccc(Oc3ccc(Cl)cc3)cc2Cl)O1 (stereo not given) |  | 31.5 µM (active)
31 | CCCCNC(=O)n1c(NC(=O)OC)nc2ccccc21 | inactive | 
32 | O=C(O)COc1nc(Cl)c(Cl)cc1Cl | inactive | 
33 | CCCCNC(=O)OCC#CI |  | 11.6 µM (active) and 21.2 µM (active)
34 | CCOP(=S)(OCC)SCn1c(=O)oc2cc(Cl)ccc21 | inactive | 
35 | CCc1nn(C)c(C(=O)NCc2ccc(C(C)(C)C)cc2)c1Cl |  | 20 µM (active)
36 | CCCCOC(=O)c1ccccc1C(=O)OCCCC | inactive | 
37 | CS/C(C)=N/OC(=O)N(C)SN(C)C(=O)O/N=C(\C)SC |  | 15.9 µM (active)
38 | CC(C)(C)c1ccc(CSc2cnn(C(C)(C)C)c(=O)c2Cl)cc1 | inactive | 
39 | CC(C)C1(C)N=C(c2nc3ccccc3cc2C(=O)O)NC1=O (stereo not given) | inactive | 

Reference: PubChem BioAssay (EPA / NIEHS)
